Pin1 inhibitor: human Pin1 inhibition; 0.009% of 390,000 active; Potency, µM (series often up to 115 µM), inactives show at the highest dose activity, negative = inhibition, actives largely listed as inhibitors; Q13526; Pin1 FP peptide displacement, HiFluor488, 10 min; active = well fitted inhibition curve with a large enough effect in the polarisation, with a control signal flat, not every such curve was filed as active; inconclusive = small, poorly fitted or top-dose-only effect, or effect the other way, or a change in a side signal; inactive = no such curve, though single readings can be large or run the other way; the % refers to the polarisation; note: % is set by controls: 0 for no effect and ±100 for the full control effect
Tb PFK block: inhibitors of T. brucei phosphofructokinase; T. brucei PFK, ADP-Glo luminescence; Potency, µM (series often up to 57.5 µM), for the others: at the highest dose activity, negative = inhibition, actives largely listed as inhibitors; 0.17% of 330,000 active; AID 485367;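 note: 0% = uninhibited 1x PFK enzyme wells and -100% = no-enzyme wells; nearly all actives have a fitted effect of over 60% in size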
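PFK 1.25 nM, F6P 0.5 mM, ATP 0.1 mM, 0.1 M TEA pH 8.0, 5 mM MgCl2, 0.01% Tween20, 0.1% BSA; 45 min RT. ADP-Glo readout. qHTS titration up to 57 uM; curves fitted, compounds curve-classed.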
ASM inhibitor: human S-ASM enzyme inhibition; 0.006% of 340,000 active; P17405; Potency, µM (top dose mostly 57.5 µM), for the others: at the top dose activity change, negative = inhibition, most hits filed as inhibitors; placental ASM, HMU-PC fluorogenic substrate, 60 min
Target sequence (P17405 47-631 limits assumed): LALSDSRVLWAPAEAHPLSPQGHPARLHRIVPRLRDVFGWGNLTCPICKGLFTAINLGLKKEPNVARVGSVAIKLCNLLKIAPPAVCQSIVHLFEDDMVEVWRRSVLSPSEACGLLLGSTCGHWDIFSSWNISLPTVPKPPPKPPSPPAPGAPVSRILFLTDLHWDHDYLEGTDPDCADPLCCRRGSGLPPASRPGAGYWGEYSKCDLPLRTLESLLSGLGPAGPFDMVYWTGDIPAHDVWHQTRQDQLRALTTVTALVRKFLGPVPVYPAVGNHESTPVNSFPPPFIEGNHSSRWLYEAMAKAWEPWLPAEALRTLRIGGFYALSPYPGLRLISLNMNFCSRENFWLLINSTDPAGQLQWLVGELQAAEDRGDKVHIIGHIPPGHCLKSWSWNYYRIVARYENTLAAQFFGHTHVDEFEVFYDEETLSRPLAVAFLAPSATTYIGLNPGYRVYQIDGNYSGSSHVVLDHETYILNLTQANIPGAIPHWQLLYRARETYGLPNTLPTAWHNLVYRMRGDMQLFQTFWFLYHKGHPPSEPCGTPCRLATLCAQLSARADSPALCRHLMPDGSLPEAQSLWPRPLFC
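HMU-PC0 cleavage (9 uM final) by human placental ASM, 60 min at 37 °C following 10 min compound exposure at RT; stopped at pH 10, fluorescence Ex 386/Em 447 nm.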
VDR inh: blocks the human vitamin D receptor | 0.93% of 400,000 active | Potency, µM, for the others: max response, negative = inhibition, usual class: inhibitors | VDR-SRC2-3 peptide fluorescence polarization, 2 h; note: % is set by controls: 0 for no effect and ±100 for the full control effect
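The screen uses fluorescence polarization to detect compounds that interfere with recruitment of the SRC2-3 coactivator peptide to VDR; plates are read after 2 h at room temperature.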
PLK1 PBD block: PLK1 (human) polo-box domain binding inhibition; AID 720504; Potency, µM, without a hit: max response, negative = inhibition, most hits filed as inhibitors; 2.8% of 360,000 active; Plk1 PBD binding of FITC phosphopeptide, fluorescence polarization; P53350; note: series mostly up to about 57 µM; % is set by controls: 0 for no effect and ±100 for the full control effect; nearly all actives have a fitted effect of over 65% in size
TDP1 inh: TDP1 (human) enzyme inhibition; 0.28% of 350,000 active; Potency, µM (doses to about 130 µM), without a hit: at the top dose activity change, negative = inhibition, usual class: inhibitors; Q9NUW8; AID 485290; recombinant TDP1, AlphaScreen DNA substrate cleavage; note: % is set by controls: 0 for no effect and ±100 for the full control effect; nearly all actives have a fitted effect of over 40% in size
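Signal: AlphaScreen proximity between streptavidin donor and anti-FITC acceptor beads on intact substrate. Reaction: Tdp1 1 nM, substrate 15 nM final, 5 min RT after 15 min compound preincubation.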
The depositor's hits bear a star; i = inactive; ? = inconclusive; · = not tested or not shown. This is a sample that favours compounds with a hit; in the whole collection about 3.1% have one here. Unless noted, calls come from the whole dose curve; as a rule, active = well fitted curve in the direction sought with a large enough effect; inconclusive = small, poorly fitted or top-dose-only effect, or another doubt; inactive = no such curve, though single readings can be large; an effect the other way counts as inactive or inconclusive. Potency is the fitted concentration of half-maximal effect.

SMILES	Pin1 inhibitor	Tb PFK block	ASM inhibitor	VDR inh	PLK1 PBD block	TDP1 inh
Cc1ccc(-c2ccccc2NC(=O)CS(=O)CC(=O)Nc2ccc(C)c(Cl)c2)o1 (stereo not drawn)	?	-1%	-9%	45µM*	19µM*	·
CC(=O)Nc1ccc(SCC(=O)NC(=O)c2ccc(S(=O)(=O)N(C)C)cc2)cc1	2%	-2%	2%	?	11µM*	1%
COc1ccccc1NS(=O)(=O)c1cc(NC(=O)CNC(=O)c2ccccc2)ccc1C	8%	-3%	-5%	4%	-13%	0%
CSc1ccc(CNC(=O)CCn2ccc3cc(S(=O)(=O)N4CCCC4)ccc32)cc1	3%	4%	-6%	-25%	27µM*	2%
Cc1cccc(-c2nc3ccccc3c(=O)n2N)c1	4%	1%	-2%	11%	?	·
COc1ccc(NC(=O)C(CC(=O)O)Cc2ccccc2)cc1 (stereo not drawn)	-13%	2%	4%	-12%	-8%	8%
Cc1onc(-c2ccccc2)c1C(=O)n1nnc2ccccc21	-3%	-1%	-2%	-22%	?	2%
OCCN(CCO)c1nc(N2CCCCC2)c2nc(N(CCO)CCO)nc(N3CCCCC3)c2n1	·	-11%	i	-20%	12µM*	5%
O=C(c1ccccc1)N1CCCC(C(=O)N2CCCCC2)C1 (stereo not drawn)	-9%	1%	5%	3%	-8%	2%
COc1cc2c(C(=O)N(C)c3cc(Cl)ccc3OC)cn(CC(C)C)c(=O)c2cc1OC	3%	·	·	-9%	·	0%
COc1ccc(-n2nc3cc(N)c(Br)cc3n2)cc1	1%	6%	37%	-27%	-14%	·
COc1ccc(-c2csc(NC(=O)CS(=O)(=O)c3ccccc3)n2)cc1OC	·	·	·	·	3%	·
O=[N+]([O-])c1cccc(NN=Nc2ccccc2)c1	2%	0%	-12%	29%	-2%	·
Cc1oc2c(C)c3oc(=O)c(CCC(=O)O)c(C)c3cc2c1-c1ccccc1	?	7%	25%	?	27µM*	·
O=S(=O)(NC1CC2CCC1C2)c1ccc(Br)s1 (stereo not drawn)	-5%	-14%	-1%	-20%	3.4µM*	-2%
Cc1ccccc1OCC(=O)NCC(=O)OCc1cccc2ccccc12	0%	·	·	-9%	·	0%
Cc1cc(C)cc(C(=O)NN2CCOCC2)c1	1%	6%	-3%	-7%	-7%	0%
Cc1ccc2c(c1)-c1c(ssc1=S)C(C)(C)N2C(=O)c1ccco1	8%	-23%	-22%	-58%	2.1µM*	10%
Nc1nc(NC2CC2)c2ncn([C@H]3C=C[C@@H](CO)C3)c2n1	·	·	·	4%	·	0%
Cc1ccc(N=Cc2cc3c(cc2[N+](=O)[O-])OCO3)cc1[N+](=O)[O-]	?	·	-5%	?	?	·
COCc1cc(C)n(CC(=O)Nc2ccccc2OC)c(=O)c1C#N	-2%	1%	-2%	?	27µM*	4%
C/C=C\C=C\C(=O)N1CC2(CC(c3cccc(NC(=O)COc4ccc(Cl)cc4)c3)=NO2)C[C@H]1C(N)=O (stereo partly drawn)	?	?	-15%	89µM*	-11%	2%
Cc1ccc(C)c(N(C(=O)c2snc(C(N)=O)c2N)C(C(=O)NCC2CCCO2)c2cccs2)c1 (stereo not drawn)	2%	-6%	i	79µM*	30µM*	1%
S=C(c1ccc(N2CCCC2)cc1)N1CCCCC1	3%	-1%	0%	-20%	8.4µM*	11%
COCCN(CC(=O)Nc1cccc(C)c1C)C(=O)c1cc2c(s1)CCC2	-2%	?	7%	-4%	-11%	22µM*
CCN(CC)c1ccc(NC(=S)NC(=O)c2ccco2)cc1	0%	-5%	-1%	79µM*	21µM*	10%
Cc1noc(NS(=O)(=O)c2ccc(NC(=O)CSc3ncccn3)cc2)c1C	-5%	0%	3%	-17%	-11%	8%

From PubChem BioAssay
